The campaign covered roughly 390,000 compounds. About 17,000 (4.4%) were called active. Entries that show only a call come without a potency. Not shown: some 8% with an inconclusive outcome. Calls come from the whole dose curve; as a rule, active = well fitted inhibition curve with a large enough effect; inconclusive = small, poorly fitted or top-dose-only effect; inactive = no such curve, though single readings can be large or run the other way. The sample as a whole holds a higher share of actives than the screen did.
These molecules were tested against Lysine-specific demethylase 4A (Homo sapiens) (UniProt O75164) (assay: qHTS Assay for Inhibitors of JMJD2A-Tudor Domain). Conditions: AlphaScreen JMJD2A-Tudor / H3K4me3 peptide binding; series mostly up to 114 µM.
Sequence of Lysine-specific demethylase 4A (Homo sapiens) (O75164 whole entry, looked up, the tested form may be a part): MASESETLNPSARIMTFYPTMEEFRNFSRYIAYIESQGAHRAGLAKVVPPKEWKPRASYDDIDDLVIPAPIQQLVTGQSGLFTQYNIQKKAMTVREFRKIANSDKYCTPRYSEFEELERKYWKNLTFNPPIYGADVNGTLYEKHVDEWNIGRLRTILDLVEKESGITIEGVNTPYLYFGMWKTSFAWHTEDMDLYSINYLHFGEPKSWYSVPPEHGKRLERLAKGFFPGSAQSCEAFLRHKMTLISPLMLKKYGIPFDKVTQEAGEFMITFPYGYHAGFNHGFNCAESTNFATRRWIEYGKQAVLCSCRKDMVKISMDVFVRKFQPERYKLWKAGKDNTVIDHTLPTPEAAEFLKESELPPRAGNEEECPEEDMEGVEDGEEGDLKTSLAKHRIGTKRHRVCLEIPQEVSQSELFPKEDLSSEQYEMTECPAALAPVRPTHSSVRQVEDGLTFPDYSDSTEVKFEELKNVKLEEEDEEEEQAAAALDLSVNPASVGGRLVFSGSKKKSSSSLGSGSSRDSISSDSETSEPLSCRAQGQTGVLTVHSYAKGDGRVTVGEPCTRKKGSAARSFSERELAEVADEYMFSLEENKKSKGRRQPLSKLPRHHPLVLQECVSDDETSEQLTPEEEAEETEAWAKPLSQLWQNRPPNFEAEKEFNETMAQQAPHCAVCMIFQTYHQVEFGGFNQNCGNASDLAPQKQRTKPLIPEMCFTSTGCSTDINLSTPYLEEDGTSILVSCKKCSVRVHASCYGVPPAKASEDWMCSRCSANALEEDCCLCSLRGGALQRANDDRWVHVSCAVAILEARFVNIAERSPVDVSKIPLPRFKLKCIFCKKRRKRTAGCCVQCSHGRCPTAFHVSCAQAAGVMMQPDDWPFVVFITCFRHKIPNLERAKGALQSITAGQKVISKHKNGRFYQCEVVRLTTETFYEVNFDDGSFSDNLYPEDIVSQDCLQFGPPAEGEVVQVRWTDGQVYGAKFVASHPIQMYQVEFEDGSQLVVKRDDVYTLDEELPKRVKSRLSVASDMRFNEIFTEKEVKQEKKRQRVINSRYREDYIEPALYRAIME
For `COc1cccc(N2CC(NC(=O)/C=C\c3ccccc3)CC2=O)c1` (stereo unspecified), the Potency was “inactive”. With `COc1cc(Nc2nc(-c3ccc(OC)c(OC)c3)nc3ccccc23)cc(OC)c1` the Potency was “inactive”. With `ON=C1/C(=N\O)CC2(C/C1=N/O)OCCO2` the Potency was 28.2 µM (active). For `Cc1ccc(C(=O)Nc2ccccc2F)cc1S(=O)(=O)N1CCOCC1`, the Potency was “inactive”. `O=C(Cn1cc(C(F)(F)F)ccc1=O)N/N=C/c1ccc(Cl)cc1Cl` was tested, and the Potency was “inactive”. `O=S(=O)(O)c1cc2onnc2c2ccccc12` was tested, and the Potency was 50.1 µM (active). With `Cn1c(=O)[nH]c(=O)c2c1nc(N1CCN(CCO)CC1)n2CCSc1nc2ccccc2s1` the Potency was “inactive”. In the case of `O=C(NCc1ccc(F)cc1)c1ccc2nc(N3CCCCC3)sc2c1`, the Potency is reported as “inactive”. `COc1ccc(-c2nc3scc(CCNS(=O)(=O)c4cc(F)ccc4OC)n3n2)cc1OC` was tested, and the Potency was “inactive”. With `Cc1ncc(CO)c(/C=N/NC(=O)c2cccc(S(=O)(=O)N3CCCC3)c2)c1O` the Potency was 22.4 µM (active). In the case of `NC(=O)c1ccc(CN2CCC(Cc3ccccc3)CC2)cc1`, the Potency is reported as “inactive”. `O=C(c1cccc(Cl)c1)N1CCN(Cc2ccccc2)CC1` was tested, and the Potency was “inactive”. With `Cc1ccnc(-n2sc3ccccc3c2=O)n1` the Potency was 6.31 µM (active). For `O=C1CC(c2ccccc2)=NN1c1ccc([N+](=O)[O-])cc1`, the Potency was 39.8 µM (active). In the case of `Cc1cccc(-n2c(SCC(N)=O)nc3c(oc4ccccc43)c2=O)c1`, the Potency is reported as “inactive”. With `COc1cc(NS(=O)(=O)c2ccc3c(c2)OCC(C(=O)N2CCCC2)O3)cc(OC)c1` (stereo unspecified) the Potency was “inactive”. With `COc1ccc(NCCc2ccccn2)cc1` the Potency was 79.4 µM (active). For `N#Cc1nc(Nc2cc(F)cc(Cl)c2)nc(NC2CCCC2)n1`, the Potency was “inactive”. In the case of `Cc1oc(-c2ccccc2Cl)[n+]([O-])c1C`, the Potency is reported as “inactive”. For `COc1ccc(NCc2nnc(SCc3ccccc3)n2-c2ccc(OC)cc2)cc1`, the Potency was 50.1 µM (active). In the case of `CN(C)S(=O)(=O)N1CCN(c2ccc([N+](=O)[O-])cc2)CC1`, the Potency is reported as “inactive”. In the case of `Cc1ccc2nc(COc3cccc(NC(=O)c4cccc(Cl)c4)c3)cc(=O)n2c1`, the Potency is reported as “inactive”. For `COc1cccc(C(=O)NCC(=O)OCc2cc(=O)n3ccsc3n2)c1`, the Potency was “inactive”. For `C=CC1=C(C(=O)O)N2C(=O)[C@@H](NC(=O)/C(=N\OCC(=O)O)c3csc(N)n3)[C@H]2SC1`, the Potency was 20 µM (active). For `Cc1cc(C)n2nc(C(=O)N3CCN(Cc4ccc5c(c4)OCO5)CC3)nc2n1`, the Potency was “inactive”. For `CCOc1ccccc1NC(=O)C1=C(C)Nc2ncnn2C1c1ccc(NC(C)=O)cc1` (stereo unspecified), the Potency was “inactive”. For `Cc1cccc(C2c3[nH]c4ccccc4c3CCN2C(=O)c2cc(-c3cccn3C)n[nH]2)n1` (stereo unspecified), the Potency was 56.2 µM (active). `Brc1ccccc1/C=N/Nc1nc2ccccc2o1` was tested, and the Potency was “inactive”. `CC(Nc1ccc([N+](=O)[O-])cc1[N+](=O)[O-])c1ccccc1` (stereo unspecified) was tested, and the Potency was 12.6 µM (active). `COc1cc(COCC(O)CN2CCN(Cc3ccc4c(c3)OCO4)CC2)cc(OC)c1OC` (stereo unspecified) was tested, and the Potency was “inactive”. In the case of `CSc1ccc(C2c3c(oc4ccccc4c3=O)C(=O)N2CCCN2CCOCC2)cc1` (stereo unspecified), the Potency is reported as “inactive”. `CC(C)(C)c1ccc(C(=O)Nc2ccc3c(c2)CCCN3C(=O)c2cccs2)cc1` was tested, and the Potency was “inactive”. For `COc1cc2c(cc1OC)C(COc1ccc(F)cc1)N(C(=O)c1ccccc1F)CC2` (stereo unspecified), the Potency was “inactive”. With `O=[N+]([O-])c1ccccc1Nc1ccc(O)cc1` the Potency was 63.1 µM (active). With `CCC(=O)N1CCc2cc(CNS(=O)(=O)c3ccc(Br)s3)ccc21` the Potency was “inactive”. With `COc1ccc(-c2cc(-c3ccc(F)cc3)nc3c2COc2ccccc2-3)cc1` the Potency was “inactive”. With `CCCCOc1ccc(C(=O)Nc2cccc(-c3nc4ccccc4o3)c2C)cc1` the Potency was “inactive”. For `CCN(CC)S(=O)(=O)c1nnc(NC(=O)COc2ccccc2Cl)s1`, the Potency was 31.6 µM (active). In the case of `COc1cc(NC(=O)c2cc(C3CC3)nc3c2c(C)nn3-c2ccccc2)cc(OC)c1`, the Potency is reported as “inactive”. `Cc1cccc(-n2c(C)cc(/C=N/NC(N)=S)c2C)c1` was tested, and the Potency was 56.2 µM (active). In the case of `O=C(CNC(=O)c1ccc(Cl)c(C(F)(F)F)c1)OC(C(=O)Nc1cc(C(F)(F)F)ccc1Cl)c1ccccc1` (stereo unspecified), the Potency is reported as “inactive”. `CCOC(=O)c1ccc(NC(=O)c2nc[nH]c2C(=O)NCc2ccccc2)cc1` was tested, and the Potency was “inactive”. For `Cc1cc(C)nc(Nc2n[nH]c(-c3ccccc3N)n2)n1`, the Potency was 2.24 µM (active). For `CCOc1ccc(NC(=O)Cn2cc(C(=O)c3ccc(C)cc3)c(=O)c3cc4c(cc32)OCCO4)cc1`, the Potency was “inactive”. With `Cc1cc(N2CCN(c3cccc(C(F)(F)F)c3)CC2)n2nc(-c3ccccc3)nc2n1` the Potency was “inactive”. With `Cc1ccccc1OCCSc1nc2ccc(NC(=O)c3ccco3)cc2s1` the Potency was “inactive”. For `CC1(C)CC(=O)C=C(N2CCOCC2)C1`, the Potency was “inactive”. For `CCN(CC)CCCSc1nc2ccccc2s1`, the Potency was 28.2 µM (active). With `CC1CC(C)CN(c2oc(-c3ccc(OCc4ccc(Cl)cc4)cc3)nc2C#N)C1` (stereo unspecified) the Potency was “inactive”. In the case of `Cc1ccc(Cn2cc(CCC(=O)NCc3ccc(OC(C)C)cc3)c3ccccc32)cc1`, the Potency is reported as “inactive”. For `COC(=O)c1cnc(Nc2cc(C)ccc2OC)c2ccccc12`, the Potency was “inactive”. For `COc1ccc(S(=O)(=O)Nc2ccccc2C(=O)N2CCCC2)cc1C`, the Potency was “inactive”. In the case of `COc1ccc(/C(C)=N/NC(=O)c2ccc3nc[nH]c3c2)cc1`, the Potency is reported as “inactive”. `CCOC(=O)c1ccc(NC(=O)CC2C(=O)N(c3cccc(OC)c3)C(=O)N2C2CCCCC2)cc1` (stereo unspecified) was tested, and the Potency was “inactive”. For `CCc1ccc(CNC(=O)c2cc3c(=O)n(CC)c4ccccc4c3s2)cc1`, the Potency was “inactive”. `Cc1ccc(S(=O)(=O)N/N=C\c2cc3c(cc2[N+](=O)[O-])OCO3)cc1` was tested, and the Potency was “inactive”. `CCN(CC)c1ccc(/C=N/NC(=O)c2cnccn2)c(O)c1` was tested, and the Potency was “inactive”. In the case of `Cc1c(Cl)cccc1NC(=O)Cn1cc(C(=O)c2cccs2)c2ccccc21`, the Potency is reported as “inactive”. `COc1ccc(NC(C)=O)cc1NC(=O)CN1CCN(c2ccc(F)cc2)CC1` was tested, and the Potency was “inactive”. For `NC(=O)C1(Nc2ccc([N+](=O)[O-])cc2)CCCC1`, the Potency was “inactive”. For `CCC(CC)C(=O)N1CCN(c2cccc(C)c2C)CC1`, the Potency was “inactive”. In the case of `CCN(CC)CCNC(=O)Cn1cnc2sc(C)c(S(=O)(=O)N3CCOCC3)c2c1=O`, the Potency is reported as “inactive”. For `COc1ccc(OC)c(CNC(=O)Cn2nc(C)c3c(C)n(-c4ccccc4)nc3c2=O)c1`, the Potency was “inactive”. In the case of `Cn1ccc2cc(S(=O)(=O)N3CCCC(C(=O)NCc4ccccc4F)C3)ccc21` (stereo unspecified), the Potency is reported as “inactive”. `CCOc1ccccc1NC(=O)CN1CCCN(Cc2cccc(Cl)c2)S1(=O)=O` was tested, and the Potency was “inactive”. With `CCOC(=O)C1CCN(Cc2nnc(-c3cccc(Br)c3)o2)CC1` the Potency was “inactive”. For `NC(=O)CSc1nc2c(oc3ccccc32)c(=O)n1Cc1ccccc1`, the Potency was “inactive”. For `Cc1nn(C(C)C(=O)NCCc2ccccc2)c(=O)c2c1sc1ccccc12` (stereo unspecified), the Potency was “inactive”. `O=C(c1cccs1)c1cn(CCOc2ccc(Cl)cc2)c2ccccc12` was tested, and the Potency was “inactive”. `CCNC(=O)Cn1nc(C)n2c(cc3c(OC)cccc32)c1=O` was tested, and the Potency was “inactive”. For `CCOC(=O)c1ccc2[nH]c(C)c(CN3CCN(C)CC3)c(=O)c2c1`, the Potency was “inactive”. `CN(Cc1cccc2ncccc12)C(=O)CC1C(=O)NCCN1Cc1ccc(F)cc1` (stereo unspecified) was tested, and the Potency was “inactive”. With `COc1ccc(-c2nc(CN3CCC(C(=O)NCc4ccccc4)CC3)c(C)o2)cc1OC` the Potency was “inactive”. With `CN(CCOc1ccc(CC2SC(=O)NC2=O)cc1)c1ccccn1` (stereo unspecified) the Potency was “inactive”. In the case of `Cc1ccc(S(=O)(=O)N2CC(=O)Nc3ccccc32)cc1C`, the Potency is reported as “inactive”. With `CC(C)C(=O)Nc1nc2c(s1)CC(C(C)(C)C)CC2` (stereo unspecified) the Potency was “inactive”. In the case of `CCOC(=O)C(NC(C)=O)C(=O)Nc1ccc(OC)cc1` (stereo unspecified), the Potency is reported as “inactive”. In the case of `CCC(=O)Nc1cccc(-c2nc3cc(C)ccc3o2)c1`, the Potency is reported as “inactive”. `Cc1c(CN2CCC(CO)(CCOc3ccccc3)CC2)[nH]c2ccc(Cl)cc12` was tested, and the Potency was 50.1 µM (active). `C/C(=N/NC(=O)CCc1ccccc1)c1ccco1` was tested, and the Potency was “inactive”. `CC1CCCN(CCOCCOc2ccccc2-c2ccccc2)C1` (stereo unspecified) was tested, and the Potency was 20 µM (active). For `CCn1cc2nc(SCc3cccc(F)c3)n(CCc3ccccc3)c(=O)c2n1`, the Potency was “inactive”. For `CCOc1ccc(CCNC(=O)Cn2nc(CC)n3c(cc4sc(CC)cc43)c2=O)cc1OCC`, the Potency was “inactive”. With `COc1ccc(C(=O)/C=C/Nc2ccccn2)cc1` the Potency was “inactive”. For `CC1CCCN(c2csc3ccc(F)cc3c2=O)C1` (stereo unspecified), the Potency was “inactive”. With `Oc1ccc(N=Cc2sc3ccccc3c2Cl)cc1` the Potency was 50.1 µM (active). For `COc1ccc2c(c1OC)C(=O)N(c1ccc(O)cc1)C2`, the Potency was “inactive”. `Cc1ccccc1CNC(=O)CCc1cn(Cc2ccccc2C)c2ccccc12` was tested, and the Potency was “inactive”. For `C=CCn1c(COc2cccc3cccnc23)nnc1SCC(=O)OC`, the Potency was “inactive”. With `COc1ccc(C)cc1-n1nnnc1SCc1nc2ccccc2c(=O)[nH]1` the Potency was “inactive”. For `O=[N+]([O-])c1ccc(COc2ccccc2CN2CCOCC2)cc1`, the Potency was “inactive”. `O=C(NCC12CC3CC(CC(C3)C1)C2)c1cc2nc(-c3ccccc3)cc(C(F)(F)F)n2n1` was tested, and the Potency was “inactive”. With `COc1ccc(Nc2cc(=O)oc3ccccc23)cc1` the Potency was “inactive”. `NCC(=O)c1cccc2ccc[n+]([O-])c12` was tested, and the Potency was “inactive”. In the case of `CCOC(=O)c1cc2c(=O)n3ccccc3nc2n(CCCOC)c1=NC(=O)C(C)(C)Oc1ccc(Cl)cc1`, the Potency is reported as “inactive”. In the case of `C[C@H](NC(=O)c1nc[nH]c1C(=O)NCC(=O)OC(C)(C)C)c1ccccc1`, the Potency is reported as “inactive”.
Note: nearly all actives have a fitted effect of over 50% in size.
Potency is the fitted concentration of half-maximal effect.
